{"source": "PubChem BioAssay AID2071", "about": "(Sanford-Burnham Center for Chemical Genomics, 2009)", "experiment": "NALP1 inflammasome inhibitors in reconstituted yeast, colorimetric, S. cerevisiae, triplicate retest (AID 2071)", "conditions": "S. cerevisiae NALP1/ASC/caspase-1 growth, X-gal OD620, 72 h, stronger effect = higher value", "note": "The whole screen tested about 280,000 compounds, of which about 1,700 (0.61%) were called active. This is one part of a sample in which actives are shown more often than they occur. Rule as the data show it: active = inhibition mostly above about 24% (no sharp cut-off); inactive = mostly below about 32%.", "data": [{"compound": "COC(=O)c1ccc2c(C(C)(C)O)c(C(C)(C)O)[nH]c2c1", "values": [{"measurement": "inhibition", "setting": "at 10 µM unless noted", "result": "2.7% (inactive)"}]}, {"compound": "O=C(Nc1cccc(Cl)c1Cl)c1ccccc1NC(=O)C1CC=CCC1C(=O)O", "note": "(centres undefined)", "values": [{"measurement": "inhibition", "setting": "at 10 µM unless noted", "result": "11% (inactive)"}]}, {"compound": "CCCN1C2CCCC1CC(NC(=O)NC13CC4CC(CC(C4)C1)C3)C2", "note": "(centres undefined)", "values": [{"measurement": "inhibition", "setting": "at 10 µM unless noted", "result": "13.5% (inactive)"}]}, {"compound": "COc1cccc(C(C(=O)NC2CCCC2)N(C(=O)c2ccco2)c2cccc(C(C)=O)c2)c1OC", "note": "(centres undefined)", "values": [{"measurement": "inhibition", "setting": "at 10 µM unless noted", "result": "24.9% (inactive)"}]}, {"compound": "CCCn1c(CCNc2nc(-c3ccc(OC)cc3)cs2)nc2ccccc21", "values": [{"measurement": "inhibition", "setting": "at 10 µM unless noted", "result": "-2.4% (inactive)"}]}, {"compound": "O=C(Cc1ccc(F)cc1)NC1CCCC1", "values": [{"measurement": "inhibition", "setting": "at 10 µM unless noted", "result": "9.3% (inactive)"}]}, {"compound": "O=C(CSc1ncnc2c1nnn2Cc1ccc(F)cc1)NC1CCCC1", "values": [{"measurement": "inhibition", "setting": "at 10 µM unless noted", "result": "23.4% (active)"}]}, {"compound": "O=C(CSc1ncnc2c1oc1ccccc12)NC1CCCC1", "values": [{"measurement": "inhibition", "setting": "at 10 µM unless noted", "result": "15.8% (inactive)"}]}, {"compound": "COc1ccc(-c2cc(C(=O)N(C)Cc3ccc(OC)c(OC)c3OC)c3ccccc3n2)cc1OC", "values": [{"measurement": "inhibition", "setting": "at 10 µM unless noted", "result": "19% (inactive)"}]}, {"compound": "Cc1nnc(NC2=NCCCCC2)o1", "values": [{"measurement": "inhibition", "setting": "at 10 µM unless noted", "result": "37.9% (active)"}]}, {"compound": "Cn1cccc1C(=O)N1CCc2ccccc2C1", "values": [{"measurement": "inhibition", "setting": "at 10 µM unless noted", "result": "19.1% (inactive)"}]}, {"compound": "CCC(C)c1ccc(NC(=S)N2CCCC2)cc1", "note": "(centres undefined)", "values": [{"measurement": "inhibition", "setting": "at 10 µM unless noted", "result": "-2.6% (inactive)"}]}, {"compound": "COC(=O)c1ccc(COc2ccc(/C=C/C(=O)c3ccc(OC)c(CSCC(=O)O)c3)cc2OC)cc1", "values": [{"measurement": "inhibition", "setting": "at 10 µM unless noted", "result": "34.2% (active)"}]}, {"compound": "COc1cc(/C=N/O)ccc1OCc1ccc([N+](=O)[O-])cc1", "values": [{"measurement": "inhibition", "setting": "at 10 µM unless noted", "result": "12.2% (inactive)"}]}, {"compound": "COc1ccc(C(=O)/C=C/c2ccc(-c3ccccc3)cc2)cc1CSCC(=O)O", "values": [{"measurement": "inhibition", "setting": "at 10 µM unless noted", "result": "3% (inactive)"}]}, {"compound": "CC(=O)Nc1ccc(N2C(=O)CC(Sc3nccc(C)n3)C2=O)cc1", "note": "(centres undefined)", "values": [{"measurement": "inhibition", "setting": "at 10 µM unless noted", "result": "-0.3% (inactive)"}]}, {"compound": "Cn1c(NC(=O)c2ccccc2)nc2ccccc21", "values": [{"measurement": "inhibition", "setting": "at 10 µM unless noted", "result": "7.4% (inactive)"}]}, {"compound": "CCc1ccc(S(=O)(=O)N/N=C\\c2ccc([N+](=O)[O-])o2)cc1", "values": [{"measurement": "inhibition", "setting": "at 10 µM unless noted", "result": "9.4% (inactive)"}]}, {"compound": "Cc1ccc(C(C[N+](=O)[O-])c2c(C)cc3ccccn23)cc1", "note": "(centres undefined)", "values": [{"measurement": "inhibition", "setting": "at 10 µM unless noted", "result": "98.9% (active)"}]}, {"compound": "Cc1cc2ccccn2c1C(=O)c1cccc(F)c1", "values": [{"measurement": "inhibition", "setting": "at 10 µM unless noted", "result": "17.6% (inactive)"}]}, {"compound": "CCC1=Nc2cc(C(=O)NCCCN3CCOCC3)ccc2Sc2ccc(Br)cc21", "values": [{"measurement": "inhibition", "setting": "at 10 µM unless noted", "result": "7.2% (inactive)"}]}, {"compound": "CCc1ccc(CN(C)C(=O)C2CCC(=O)N(Cc3cccc(OC)c3)C2)nc1", "note": "(centres undefined)", "values": [{"measurement": "inhibition", "setting": "at 10 µM unless noted", "result": "9.6% (inactive)"}]}, {"compound": "Cc1oc2cc3oc(=O)ccc3cc2c1C", "values": [{"measurement": "inhibition", "setting": "at 10 µM unless noted", "result": "8.6% (inactive)"}]}, {"compound": "CN(C)CCCN(C(=O)COc1ccccc1)c1nc2c(Cl)cccc2s1", "values": [{"measurement": "inhibition", "setting": "at 10 µM unless noted", "result": "3.9% (inactive)"}]}, {"compound": "COc1cccc2sc(N(CCCN(C)C)C(=O)CCS(=O)(=O)c3ccccc3)nc12", "values": [{"measurement": "inhibition", "setting": "at 10 µM unless noted", "result": "14.3% (inactive)"}]}, {"compound": "Cc1cccc2sc(N(CCCN(C)C)C(=O)CCS(=O)(=O)c3ccccc3)nc12", "values": [{"measurement": "inhibition", "setting": "at 10 µM", "result": "78.1% (active)"}, {"measurement": "inhibition", "setting": "triplicate retest, at 20 µM", "result": 99.3, "unit": "%"}]}, {"compound": "CC(C)CCNC(=O)c1ccc2c(Cl)c3c(nc2c1)CCC3", "values": [{"measurement": "inhibition", "setting": "at 10 µM unless noted", "result": "16.8% (inactive)"}]}, {"compound": "Cc1ccc(N(Cc2cc(=O)[nH]c3ccccc23)C(=O)CCl)cc1", "values": [{"measurement": "inhibition", "setting": "at 10 µM unless noted", "result": "17.4% (inactive)"}]}, {"compound": "O=C(CC(O)(C(F)(F)F)C(F)(F)F)Nc1ccc(Cl)c(Cl)c1", "values": [{"measurement": "inhibition", "setting": "at 10 µM", "result": "78.5% (active)"}, {"measurement": "inhibition", "setting": "triplicate retest, at 20 µM", "result": 110, "unit": "%"}]}, {"compound": "O=C(CC(=O)Nc1ccc(Cl)c(Cl)c1)N/N=C/c1ccc(O)cc1", "values": [{"measurement": "inhibition", "setting": "at 10 µM unless noted", "result": "21.7% (inactive)"}]}, {"compound": "Cc1ccc(NC(=O)C/C(N)=N/O)cc1Cl", "values": [{"measurement": "inhibition", "setting": "at 10 µM unless noted", "result": "-8.9% (inactive)"}]}, {"compound": "COc1ccc(C(=O)C2CCCN(C(=O)c3cc(C)on3)C2)cc1F", "note": "(centres undefined)", "values": [{"measurement": "inhibition", "setting": "at 10 µM unless noted", "result": "4% (inactive)"}]}, {"compound": "Cc1ccc(/C=N/NC(=O)c2cc3ccccc3cc2O)o1", "values": [{"measurement": "inhibition", "setting": "at 10 µM unless noted", "result": "-11.5% (inactive)"}]}, {"compound": "CC(=O)N(C)c1ccc(NC(=O)Nc2cccc3ccccc23)cc1", "values": [{"measurement": "inhibition", "setting": "at 10 µM unless noted", "result": "15.8% (inactive)"}]}, {"compound": "CCOc1cc(/C=C/c2nc3ccccc3c(=O)[nH]2)cc(Br)c1OC", "values": [{"measurement": "inhibition", "setting": "at 10 µM unless noted", "result": "8.1% (inactive)"}]}, {"compound": "O=C(c1ccc(CN2CCOCC2)cc1)N1CCN(c2ccccc2F)CC1", "values": [{"measurement": "inhibition", "setting": "at 10 µM unless noted", "result": "6.8% (inactive)"}]}, {"compound": "O=C(c1cccc2ccccc12)N1CCN(c2ccccc2F)CC1", "values": [{"measurement": "inhibition", "setting": "at 10 µM unless noted", "result": "41.1% (active)"}]}, {"compound": "COc1ccc2oc(=O)c(C(=O)N3CCN(c4ccccc4F)CC3)cc2c1", "values": [{"measurement": "inhibition", "setting": "at 10 µM unless noted", "result": "0.6% (inactive)"}]}, {"compound": "COc1ccccc1CNC(=O)[C@@H]1CCCN1C(=O)[C@@H]1Cc2ccccc2CN1C(=O)OC(C)(C)C", "values": [{"measurement": "inhibition", "setting": "at 10 µM unless noted", "result": "-18.4% (inactive)"}]}, {"compound": "COc1ccc(NC(=S)SC)cc1OC", "values": [{"measurement": "inhibition", "setting": "at 10 µM", "result": "73.8% (active)"}, {"measurement": "inhibition", "setting": "triplicate retest, at 20 µM", "result": 94.6, "unit": "%"}]}, {"compound": "COc1ccc(NC(=O)CNC(=O)Cc2ccccc2)cc1OC", "values": [{"measurement": "inhibition", "setting": "at 10 µM unless noted", "result": "-89.6% (inactive)"}]}, {"compound": "COc1ccc(NS(=O)(=O)c2ccc(NC(C)=O)cc2)cc1OC", "values": [{"measurement": "inhibition", "setting": "at 10 µM unless noted", "result": "26.3% (inactive)"}]}, {"compound": "Cc1cc(NC(=O)CCN2CCN(Cc3ccccc3)CC2)ccc1Br", "values": [{"measurement": "inhibition", "setting": "at 10 µM unless noted", "result": "16.7% (inactive)"}]}, {"compound": "CN(CCO)c1ccc(/C=N/Nc2nncc3ccccc23)cc1", "values": [{"measurement": "inhibition", "setting": "at 10 µM unless noted", "result": "3.8% (inactive)"}]}, {"compound": "O=C(C(NS(=O)(=O)c1cccc2nsnc12)c1ccccc1)N1CCN(c2ccccc2)CC1", "note": "(centres undefined)", "values": [{"measurement": "inhibition", "setting": "at 10 µM unless noted", "result": "34.4% (active)"}]}, {"compound": "O=C(O)C(NS(=O)(=O)c1cccc2nsnc12)c1ccccc1", "note": "(centres undefined)", "values": [{"measurement": "inhibition", "setting": "at 10 µM unless noted", "result": "15.5% (inactive)"}]}, {"compound": "O=C(C(NS(=O)(=O)c1cccc2nsnc12)c1ccccc1)N1CCN(c2ccccn2)CC1", "note": "(centres undefined)", "values": [{"measurement": "inhibition", "setting": "at 10 µM unless noted", "result": "8.1% (inactive)"}]}, {"compound": "CCOc1ccc(CN2CCN(CCCc3ccccc3)C(CCO)C2)cc1", "note": "(centres undefined)", "values": [{"measurement": "inhibition", "setting": "at 10 µM unless noted", "result": "28.9% (inactive)"}]}, {"compound": "CCn1ccnc1CN(C)C(=O)c1cc(COc2ccc(Cl)cc2OC)on1", "values": [{"measurement": "inhibition", "setting": "at 10 µM unless noted", "result": "-9.7% (inactive)"}]}, {"compound": "CC(C)(C)c1ccc(/C=C/C(=O)NCCCn2ccnc2)cc1", "values": [{"measurement": "inhibition", "setting": "at 10 µM unless noted", "result": "1.5% (inactive)"}]}, {"compound": "CCOc1ccccc1-c1cc(C(=O)N2CCOCC2)c2ccccc2n1", "values": [{"measurement": "inhibition", "setting": "at 10 µM unless noted", "result": "0.7% (inactive)"}]}, {"compound": "COc1ccc(F)c(-c2nc(CN3CCC(c4ccccc4)CC3)c(C)o2)c1", "values": [{"measurement": "inhibition", "setting": "at 10 µM unless noted", "result": "13.2% (inactive)"}]}, {"compound": "CCOc1ccccc1-c1nc(CN2CCC(C(=O)N3CCOCC3)CC2)c(C)o1", "values": [{"measurement": "inhibition", "setting": "at 10 µM unless noted", "result": "29% (active)"}]}, {"compound": "CCOc1ccc(CN2CCNC(=O)C2CC(=O)NCCCC2CCCC2)cc1", "note": "(centres undefined)", "values": [{"measurement": "inhibition", "setting": "at 10 µM unless noted", "result": "1% (inactive)"}]}, {"compound": "C/C(=N\\NC(=O)c1cc(-c2ccc(O)cc2)nc2ccccc12)c1cccnc1", "values": [{"measurement": "inhibition", "setting": "at 10 µM unless noted", "result": "-2.6% (inactive)"}]}, {"compound": "CCOC(=O)CSc1nc2ccc(C)cc2n2cnnc12", "values": [{"measurement": "inhibition", "setting": "at 10 µM unless noted", "result": "10.4% (inactive)"}]}, {"compound": "N#Cc1c(NC(=O)CSc2nc3ccccc3c(=O)n2Cc2ccco2)sc2c1CCCC2", "values": [{"measurement": "inhibition", "setting": "at 10 µM unless noted", "result": "20.7% (inactive)"}]}, {"compound": "COc1ccc(-n2c(SCC(=O)Nc3sc4c(c3C#N)CCCC4)nnc2-c2ccc(O)cc2)cc1", "values": [{"measurement": "inhibition", "setting": "at 10 µM unless noted", "result": "40.9% (active)"}]}, {"compound": "CCCc1cc(=O)[nH]c(SCC(=O)Nc2sc3c(c2C#N)CCCC3)n1", "values": [{"measurement": "inhibition", "setting": "at 10 µM unless noted", "result": "9.4% (inactive)"}]}, {"compound": "COc1ccc(C(=O)NCC(=O)N/N=C/c2cccnc2)cc1", "values": [{"measurement": "inhibition", "setting": "at 10 µM unless noted", "result": "-23.5% (inactive)"}]}, {"compound": "CC(C)[C@@H]1COC(c2cccc(C3=N[C@H](C(C)C)CO3)c2)=N1", "values": [{"measurement": "inhibition", "setting": "at 10 µM unless noted", "result": "10.4% (inactive)"}]}]}
